ALDH1A1 inh: ALDH1A1 (human) enzyme inhibition. Purified ALDH1A1, NADH fluorescence, propionaldehyde substrate. actives 7.3% (n = 220,000). Potency, µM (top dose mostly 75.3 µM), for the others: at the top dose activity, negative = inhibition, actives largely listed as inhibitors;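 further: plate controls were no enzyme wells and a reference inhibitor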
Target sequence (P00352 whole entry, looked up): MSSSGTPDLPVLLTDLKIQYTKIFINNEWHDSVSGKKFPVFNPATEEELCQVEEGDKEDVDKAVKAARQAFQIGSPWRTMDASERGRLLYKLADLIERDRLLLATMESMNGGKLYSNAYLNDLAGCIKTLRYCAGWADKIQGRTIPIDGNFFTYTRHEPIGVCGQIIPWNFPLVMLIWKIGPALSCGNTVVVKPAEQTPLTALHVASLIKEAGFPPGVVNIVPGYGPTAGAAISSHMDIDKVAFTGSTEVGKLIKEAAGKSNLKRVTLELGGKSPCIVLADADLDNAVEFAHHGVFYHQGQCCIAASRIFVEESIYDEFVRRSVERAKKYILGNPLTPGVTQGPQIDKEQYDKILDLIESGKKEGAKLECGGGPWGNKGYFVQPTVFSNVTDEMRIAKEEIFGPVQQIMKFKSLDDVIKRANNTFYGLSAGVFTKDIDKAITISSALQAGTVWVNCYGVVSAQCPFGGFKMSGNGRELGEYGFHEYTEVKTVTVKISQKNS
Tau fluor counter: counter-screen for tau fibril formation inhibitors; tau K18 P301L Alexa594 fluorescence, heparin fibrillization; Potency, µM (highest dose often 57.7 µM), for inactives: top-dose activity change, negative = decrease; actives 0.93% (n = 280,000); AID 1463; active means well fitted curve in the direction sought with a large enough effect; inconclusive means small, poorly fitted or top-dose-only effect, or another doubt; inactive means no such curve, though single readings can be large; an effect the other way counts as inactive or inconclusive; further: nearly all actives have a fitted effect of over 55% in size
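Human K18 P301L tau (15 uM unlabeled plus 0.24 uM Alexa 594-labeled, final) in 100 mM sodium acetate pH 7 was mixed with compound and 20 uM heparin and incubated 6 hr at 37 C.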
HPGD inh: HPGD (human) dehydrogenase inhibition; P15428; purified HPGD, NADH fluorescence kinetic, PGE2 substrate; Potency, µM, inactives show top-dose activity change, negative = inhibition, hits mostly inhibitors; actives 4.3% (n = 150,000)
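20 nM HPGD preincubated 15 min at room temperature with compound in 50 mM Tris-HCl pH 8, 0.01% Tween 20. Started with 1 mM NAD+ and 30 uM prostaglandin E2; NADH fluorescence (360/450 nm) read 5 times over 30-s intervals, last minus first.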
Tau fibril ThT: blocks human tau fibril formation measured by thioflavin T; actives 2.1% (n = 270,000); Potency, µM (top dose mostly 57.4 µM), without a hit: top-dose activity, negative = inhibition, actives largely listed as inhibitors; AID 1460; recombinant tau K18 P301L (four-repeat tau fragment), heparin-induced fibrillization, ThT fluorescence; active means well fitted curve in the direction sought with a large enough effect; inconclusive means small, poorly fitted or top-dose-only effect, or another doubt; inactive means no such curve, though single readings can be large; an effect the other way counts as inactive or inconclusive; further: nearly all actives have a fitted effect of over 55% in size
Target sequence (P10636 561-689 P618L limits assumed): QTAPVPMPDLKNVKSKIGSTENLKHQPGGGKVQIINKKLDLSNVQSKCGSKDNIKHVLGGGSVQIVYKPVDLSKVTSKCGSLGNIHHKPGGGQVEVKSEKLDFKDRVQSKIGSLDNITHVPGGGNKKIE
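Heparin-induced fibrillization of the P301L-mutant K18 repeat-domain fragment of human tau was followed by ThT binding in quantitative high-throughput format.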
KDM4E inh: blocks human JMJD2E demethylase activity; Potency, µM (highest dose often 57.1 µM), for inactives: at the top dose activity change, negative = inhibition, usual class: inhibitors; AID 2147; JMJD2E catalytic domain, FDH-coupled NADH fluorescence (FDH is formaldehyde dehydrogenase); B2RXH2; actives 1.6% (n = 230,000);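 further: 0% = wells with enzyme and -100% = buffer wells without enzyme; nearly all actives have a fitted effect of over 50% in size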
Tau fibril FP: inhibitors of human tau fibril formation | P10636 | K18 P301L tau heparin fibrillization, Alexa594 FP, 6 h | Potency, µM (doses to about 57.7 µM), inactives show at the highest dose activity, negative = inhibition, usual class: inhibitors | actives 0.39% (n = 280,000) | AID 1468; active means well fitted curve in the direction sought with a large enough effect; inconclusive means small, poorly fitted or top-dose-only effect, or another doubt; inactive means no such curve, though single readings can be large; an effect the other way counts as inactive or inconclusive; further: nearly all actives have a fitted effect of over 55% in size
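Read-out: fluorescence polarization of Alexa 594-labeled tau (0.24 uM), 555 nm excitation, 632 nm emission. Mixtures held 15 uM unlabeled K18 P301L, compound and 20 uM heparin, pH 7 acetate buffer, incubated 6 hr at 37 C.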
* = called active by the depositor; [ ] = dose if it differs, or a comment. Sampled rows, rich in hits. Any-hit rate of the full collection: about 9.9%. Unless noted, the call rests on the fitted dose curve; in most records, active means well fitted inhibition curve with a large enough effect (not every such curve was filed as active); inconclusive means small, poorly fitted or top-dose-only effect, or another doubt; inactive means no such curve, though single readings can be large or run the other way. Unless noted, on the % scale 0 is the no-effect control and ±100 the full control effect; potency means the concentration at half of the fitted maximal effect.

Results for Cc1ccc(-n2c(SCC(=O)NCc3ccco3)nc3c(sc4ccccc43)c2=O)cc1 ?
ALDH1A1 inh: inconclusive; Tau fluor counter: -12%; HPGD inh: inconclusive; Tau fibril ThT: -10%; KDM4E inh: inconclusive; Tau fibril FP: -5%

How did CC(=O)N/N=C/c1ccc(OCCOc2ccc(Br)cc2)cc1 do in these assays?
ALDH1A1 inh: 16%; Tau fluor counter: -10%; HPGD inh: -7%; Tau fibril ThT: -12%; KDM4E inh: -5%; Tau fibril FP: -12%

What do the screens show for `CCN=C1S/C(=C\c2ccc(O)c(OCC)c2)C(=O)N1CC`?
ALDH1A1 inh: inconclusive; Tau fluor counter: -29%; HPGD inh: -16%; Tau fibril ThT: -13%; KDM4E inh: -10%; Tau fibril FP: inconclusive

How did CCSC1=C(C#N)C2(CCCC2)C(C#N)=C(N)N1 do in these assays?
ALDH1A1 inh: inconclusive; Tau fluor counter: -6%; HPGD inh: inconclusive; Tau fibril ThT: 0%; KDM4E inh: 12%; Tau fibril FP: -1%

Results for Cc1cc(C)cc(NC(=S)/C(=C(\[O-])c2ccc(Cl)cc2Cl)[n+]2ccc(C(C)(C)C)cc2)c1 ?
Tau fluor counter: 1%; Tau fibril ThT: -2%; KDM4E inh: -4%; Tau fibril FP: 1%

What do the screens show for `O=C(CCCc1nc(-c2ccccc2)no1)NCc1cccnc1`?
ALDH1A1 inh: 14µM*; Tau fluor counter: -4%; HPGD inh: -14%; Tau fibril ThT: -4%; KDM4E inh: 1%; Tau fibril FP: 2%

How did COc1ccccc1N=Cc1nc(-c2ccccc2)oc1OC(C)=O do in these assays?
ALDH1A1 inh: 7.1µM*; Tau fluor counter: inconclusive; HPGD inh: inconclusive; Tau fibril ThT: 25µM*; KDM4E inh: -1%; Tau fibril FP: inconclusive

How did FC(F)(F)c1nc(=S)c2ccccc2[nH]1 do in these assays?
ALDH1A1 inh: 8.9µM*; Tau fluor counter: -2%; Tau fibril ThT: inconclusive; KDM4E inh: 10µM*; Tau fibril FP: -18%

What do the screens show for `Cc1nc(CSc2nsc(C)c2C#N)cs1`?
ALDH1A1 inh: -15%; Tau fluor counter: -1%; Tau fibril ThT: 0%; KDM4E inh: -8%; Tau fibril FP: 1%

What do the screens show for `O=C(CCCOc1ccccc1)NC(=S)Nc1ccccc1`?
ALDH1A1 inh: 10µM*; Tau fluor counter: -21%; Tau fibril ThT: -17%; KDM4E inh: -2%; Tau fibril FP: -4%

What do the screens show for `CC(=O)/C(N)=N/Nc1cccc(Cl)c1`?
ALDH1A1 inh: -7%; Tau fluor counter: inconclusive; HPGD inh: -10%; Tau fibril ThT: inconclusive; KDM4E inh: -11%; Tau fibril FP: 16%

How did O=C(CCl)N=c1sccn1Cc1cccc2ccccc12 do in these assays?
ALDH1A1 inh: 20µM*; Tau fluor counter: -5%; Tau fibril ThT: inconclusive; KDM4E inh: -7%; Tau fibril FP: 7%

What do the screens show for `O=S(=O)(c1c(F)cccc1F)N1CCN(C(=S)NCc2ccc3c(c2)OCO3)CC1`?
ALDH1A1 inh: 4µM*; Tau fluor counter: -21%; Tau fibril ThT: 8%; KDM4E inh: 3%; Tau fibril FP: -10%

Results for Cc1ccc(N=Cc2nc(-c3ccc(C)cc3)oc2O)cc1 ?
ALDH1A1 inh: 0%; Tau fluor counter: -17%; Tau fibril ThT: inconclusive; KDM4E inh: -25%; Tau fibril FP: -9%

How did CN(C)S(=O)(=O)NCCNC(=O)c1cc(OCC(F)(F)F)ccc1OCC(F)(F)F do in these assays?
ALDH1A1 inh: 5%; Tau fluor counter: 4%; Tau fibril ThT: 1%; KDM4E inh: -1%; Tau fibril FP: -3%

How did COc1ccc(-c2n[nH]c(C(F)(F)F)c2-c2cc3ccccc3o2)c(O)c1 do in these assays?
ALDH1A1 inh: inconclusive; Tau fluor counter: inconclusive; Tau fibril ThT: 18µM*; KDM4E inh: inconclusive; Tau fibril FP: -1%

What do the screens show for `CC(=O)c1c(C)[nH]c(C(=O)Nc2nc(-c3ccc(Cl)cc3)cs2)c1C`?
ALDH1A1 inh: inconclusive; Tau fluor counter: -12%; HPGD inh: -20%; Tau fibril ThT: -12%; KDM4E inh: -3%; Tau fibril FP: 8%

What do the screens show for `CCCNC(=O)COC(=O)c1ccc(Cl)c(S(=O)(=O)N2CCCC2)c1`?
ALDH1A1 inh: 7.9µM*; Tau fluor counter: -8%; HPGD inh: -16%; Tau fibril ThT: -10%; KDM4E inh: -2%; Tau fibril FP: 1%

How did CCOC(=O)c1ccc2c(c1)C(=O)N(C1CCCCC1)C2=O do in these assays?
ALDH1A1 inh: 22µM*; Tau fluor counter: -3%; HPGD inh: -8%; Tau fibril ThT: -6%; KDM4E inh: 0%; Tau fibril FP: 5%

Results for O=C(c1oc2ccccc2c1CSCc1ccccc1)N1CCN(c2ncccn2)CC1 ?
ALDH1A1 inh: 13µM*; Tau fluor counter: -14%; HPGD inh: -10%; Tau fibril ThT: -12%; KDM4E inh: -12%; Tau fibril FP: 2%

How did O=C(NCc1ccccc1)c1ccc(S(=O)(=O)N2CCCc3ccccc32)cc1 do in these assays?
ALDH1A1 inh: -11%; Tau fluor counter: inconclusive; HPGD inh: -16%; Tau fibril ThT: -13%; KDM4E inh: -7%; Tau fibril FP: -7%

How did COc1ccc(C(=O)c2ccc(N3CCN(C4CC(=O)NC4=O)CC3)cc2)cc1F (centres undefined) do in these assays?
ALDH1A1 inh: 8.9µM*; Tau fluor counter: -8%; HPGD inh: inconclusive; Tau fibril ThT: -8%; KDM4E inh: -4%; Tau fibril FP: -3%

How did COc1cc(OC)c(NC(=O)Cn2cnc3c(nc4n3CCCCC4)c2=O)cc1Cl do in these assays?
Tau fluor counter: -2%; Tau fibril ThT: 2%; Tau fibril FP: -1%

Results for CCCn1c2ccccc2c2nnc(SC(CC)C(=O)Nc3sc4c(c3C#N)CCCC4)nc21 (centres undefined) ?
ALDH1A1 inh: 28µM*; Tau fluor counter: -12%; HPGD inh: -27%; Tau fibril ThT: -8%; KDM4E inh: 3%; Tau fibril FP: -4%

How did Cc1ccc(OCC(=O)c2cc(C)n(Cc3cccs3)c2C)c([N+](=O)[O-])n1 do in these assays?
ALDH1A1 inh: inconclusive; Tau fluor counter: -20%; Tau fibril ThT: -12%; KDM4E inh: 1%; Tau fibril FP: -2%

What do the screens show for `O=C(CCCCn1c(=S)[nH]c2ccsc2c1=O)NCc1ccco1`?
ALDH1A1 inh: 5%; Tau fluor counter: 2%; HPGD inh: 14µM*; Tau fibril ThT: -8%; KDM4E inh: -7%; Tau fibril FP: 4%

What do the screens show for `O=C1CCC[C@@H](C2=CCCCC2=O)C1`?
ALDH1A1 inh: 11%[13.5 µM]; Tau fluor counter: -15%[11.6 µM]; Tau fibril ThT: -15%[11.5 µM]; Tau fibril FP: inconclusive

Screening data: PubChem, National Center for Advancing Translational Sciences (NCATS)
